A number with no mark means an inactive call.

The values below come from the supplement of paper PMC13380429.

The test system of this test is Vero E6 infected with SARS-CoV-2. Kind of test: inhibition of SARS-CoV-2 cytopathic effect; higher = more antiviral protection, active = above 15. Particulars: 48 h.

As for `C[C@@H](O)[C@H]1C(=O)N2C(C(=O)O)=C([C@H]3CCCO3)S[C@H]12` [faropenem], the “inhibition of SARS-CoV-2 cytopathic effect” value (shortened to “inhibition”) by setting is: (1 nM) -0.32%; (8.33 nM) -0.11%; (100 nM) 1.66%; (833.33 nM) 0.92%; (10000 nM) 1.61%.

As for `CCCCCCCCCCCCCCCC(=O)C(F)(F)F`, the “inhibition” value runs as follows: (1 nM) -1.4%; (8.33 nM) 0.3%; (100 nM) -10.8%; (833.33 nM) -13.2%; (10000 nM) -0.25%.

For `CN(C)CCc1c[nH]c2ccc(C[C@H]3COC(=O)N3)cc12` [zolmitriptan], the “inhibition” value was -2.55% (1 nM); 2.01% (8.33 nM); -1.58% (100 nM); -2.13% (833.33 nM); -2.93% (10000 nM).

Take `CCCCn1c(-c2ccccc2)nc(-c2ccccc2)c1CN(Cc1ccc2c(c1)OCO2)Cc1ccc2c(c1)OCO2`: the “inhibition” value was 0% (1 nM); 1.63% (8.33 nM); -0.2% (100 nM); 0.71% (833.33 nM); 5.96% (10000 nM).

Consider `CC(C)(C)c1ccc(S(=O)(=O)Nc2ccc(Cl)cc2C(=O)c2cc[n+]([O-])cc2)cc1` [vercirnon], for which the “inhibition” value (1 nM) is 1.28%; the “inhibition” value (8.33 nM) was 1.21%; the “inhibition” value (100 nM) was 2.63%; the “inhibition” value (833.33 nM) was 4.3%; the “inhibition” value (10000 nM) is 1.46%.

Take `CC(C)NC(=O)COc1cccc(-c2nc(Nc3ccc4[nH]ncc4c3)c3ccccc3n2)c1`: the “inhibition” value was -1.49% (1 nM); -1.42% (8.33 nM); 0.74% (100 nM); 1.37% (833.33 nM); 1.49% (10000 nM).

Take `OCc1ccccc1O[C@@H]1O[C@H](CO)[C@@H](O)[C@H](O)[C@H]1O` [salicin]: the “inhibition” value is, setting by setting: (1 nM) 0.33%; (8.33 nM) 2.34%; (100 nM) 1.75%; (833.33 nM) 2.27%; (10000 nM) 5.91%.

For the molecule `Oc1nc(O)c2nc(O)[nH]c2n1` [uric-acid], the “inhibition” value by setting is: (1 nM) -0.34%; (8.33 nM) 0.2%; (100 nM) -1.96%; (833.33 nM) -1.44%; (10000 nM) -0.42%.

As to `N#CC(C#N)=Cc1ccc(O)c(O)c1` [tyrphostin-AG-18], the “inhibition” value runs as follows: (1 nM) 2.32%; (8.33 nM) 2.46%; (100 nM) 0.83%; (833.33 nM) 0.73%; (10000 nM) 0.85%.

On to `CCc1ccc(C(=O)C(C)CN2CCCCC2)cc1` (stereo not given) [eperisone], for which the “inhibition” value reads like this: (1 nM) 0.14%; (8.33 nM) 2.24%; (100 nM) 3.36%; (833.33 nM) 4.7%; (10000 nM) 2.77%.

Take `C[C@@](Cc1ccc(O)c(O)c1)(NN)C(=O)O` [carbidopa]: the “inhibition” value runs as follows: (1 nM) -5%; (8.33 nM) -1.47%; (100 nM) -3.59%; (833.33 nM) -2.28%; (10000 nM) -0.52%.

Consider `Cc1cccc(C)c1NC(=O)CN1CCCC1=O` [nefiracetam], for which the “inhibition” value reads like this: (1 nM) -0.7%; (8.33 nM) 0.26%; (100 nM) -2.77%; (833.33 nM) 1.22%; (10000 nM) -6.8%.

`O=C(NCC1(N2CCN(c3ccccc3)CC2)CCOCC1)c1cccnc1Sc1ccccc1`: the “inhibition” value (1 nM) was -0.72%; the “inhibition” value (8.33 nM) is 1.47%; the “inhibition” value (100 nM) is 1%; the “inhibition” value (833.33 nM) was -2.18%; the “inhibition” value (10000 nM) was 0.86%.

Consider `[Cl][Ru-]([Cl])([Cl])[Cl].[Na+].c1ccc2[nH]ncc2c1.c1ccc2[nH]ncc2c1`, for which the “inhibition” value (1 nM) is 2.72%; the “inhibition” value (8.33 nM) was 0.03%; the “inhibition” value (100 nM) was 1.2%; the “inhibition” value (833.33 nM) is 5.02%; the “inhibition” value (10000 nM) was 18% (active).

For the molecule `CCCCCCNC(=O)Nc1ccc(S(=O)(=O)Nc2ccc(CCNC[C@H](O)COc3ccc(O)cc3)cc2)cc1`, the “inhibition” value is, setting by setting: (1 nM) 0.66%; (8.33 nM) 0.75%; (100 nM) 0.54%; (833.33 nM) 2.18%; (10000 nM) 1.5%.

For `CO[C@H]1C[C@H](O[C@@H]2/C(C)=C/C[C@@H]3C[C@@H](C[C@]4(CC[C@H](C)[C@@H](C5CCCCC5)O4)O3)OC(=O)[C@@H]3C=C(C)/C(=N/O)[C@H]4OC/C(=C\C=C\[C@@H]2C)[C@]43O)O[C@@H](C)[C@@H]1O` [selamectin], the “inhibition” value by setting is: (1 nM) -1.61%; (8.33 nM) 0.4%; (100 nM) -0.73%; (833.33 nM) 2.72%; (10000 nM) 16.1% (active).

As to `c1ccc2c(c1)CCCc1cc(NCCN3CCOCC3)nnc1-2`, the “inhibition” value by setting is: (1 nM) 0.07%; (8.33 nM) 1.77%; (100 nM) 1.8%; (833.33 nM) 1.51%; (10000 nM) 0.84%.

For the molecule `CN(C(=O)/C=C/c1ccoc1)[C@@H]1CC[C@@]2(O)[C@H]3Cc4ccc(O)c5c4[C@@]2(CCN3CC2CC2)[C@H]1O5` [nalfurafine], the “inhibition” value by setting is: (1 nM) -5.32%; (8.33 nM) -1.02%; (100 nM) 0.43%; (833.33 nM) -2.31%; (10000 nM) -1.57%.
